CYP2C19 inhib: blockers of cytochrome P450 2C19 activity – biochemical, luminescence, ADME assay, primary screen | P33261 | CYP2C19 Supersomes, luciferin-H EGE luminescence, 30 min | inhibition, % at 5 µM | 96,000 tested, 21% active | AID 778, 2007;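 active = CYP2C19 inhibition above a set limit at 5 µM in the primary screen, cut at about 50% in these data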
CYP2C9 inh: blockers of cytochrome P450 2C9 activity – biochemical, luminescence, ADME assay, primary screen; P11712; 96,000 tested, 20% active; inhibition, % at 5 µM; CYP2C9 Supersomes, luciferin-H conversion;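 active = blocking of liver enzyme CYP2C9 beyond about 50% at 5 µM, limit read from the data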
Target sequence (P11712 whole entry, looked up): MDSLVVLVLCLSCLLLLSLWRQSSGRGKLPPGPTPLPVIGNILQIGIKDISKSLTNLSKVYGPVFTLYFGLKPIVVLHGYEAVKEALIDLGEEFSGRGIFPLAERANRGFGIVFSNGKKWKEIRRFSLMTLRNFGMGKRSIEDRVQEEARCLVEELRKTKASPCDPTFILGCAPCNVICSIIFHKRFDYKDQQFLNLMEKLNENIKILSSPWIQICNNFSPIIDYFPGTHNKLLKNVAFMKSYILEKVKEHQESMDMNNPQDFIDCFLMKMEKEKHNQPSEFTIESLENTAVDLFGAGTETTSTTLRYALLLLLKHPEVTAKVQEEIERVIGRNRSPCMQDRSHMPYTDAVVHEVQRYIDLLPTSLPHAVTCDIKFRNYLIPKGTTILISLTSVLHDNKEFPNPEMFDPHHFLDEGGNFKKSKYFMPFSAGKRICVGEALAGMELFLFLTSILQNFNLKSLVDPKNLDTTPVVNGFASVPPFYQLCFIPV
CYP2C19 activ: human CYP2C19 activators, primary screen, biochemical, luminescence; Cytochrome P450 2C19 (Homo sapiens), P33261; recombinant CYP2C19, luciferin-H EGE luminescence; active compounds read high; 0 = fully inhibited enzyme, 1 = untreated enzyme; activation factor at 5 µM; 96,000 tested, under 10 active; AID 1025, 2008;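 active = activation factor of at least 2 at 5 µM in the primary screen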
CYP2C9 activ: human CYP2C9 activators, primary screen, biochemical, luminescence; Cytochrome P450 2C9 (Homo sapiens), P11712; recombinant CYP2C9, luciferin-H conversion; active compounds read high; factor 1 = untreated enzyme, 0 = blocked; activation factor at 5 µM; 96,000 tested, 1.4% active;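 active = activation factor of 2 or more for CYP2C9 at a 5 µM dose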
A number is an active result; 0 = inactive. The list is not random: actives were taken first. Their share in the collection is about 31%.

SMILES	CYP2C19 inhib	CYP2C9 inh	CYP2C19 activ	CYP2C9 activ
O=C(CSc1nnnn1-c1ccccc1)Nc1nsc(-c2ccc(Cl)cc2)n1	74.9	0	0	2.8
CCCOc1ccc(S(=O)(=O)n2cc(Br)c(=O)[nH]c2=O)cc1	0	97.9	0	0
Cn1c(=O)c2c(-c3cccc(F)c3)c3c(nc2n(C)c1=O)-c1ccccc1C3O (stereo unspecified)	0	0	0	0
CCOc1ccccc1C1C(C#N)=C(SCC(=O)OC)NC(=O)C1C(=O)OC (stereo unspecified)	70	0	0	0
CCOC(=O)/C(C(N)=NCCCO)=C(/O)c1ccccc1	0	0	0	0
Cc1occc1-c1nnc(SCC(=O)Nc2nccs2)n1Cc1ccco1	72.1	54.6	0	0
C=CCOC(=O)C1=C(C)Nc2nnnn2C1c1cccc(OC)c1OC (stereo unspecified)	58.6	83.1	0	0
CCCC(c1nnnn1Cc1ccc(OC)cc1)N1CCN(c2ccccc2)CC1 (stereo unspecified)	0	82	0	0
CCOC(=O)C1=C(N)Oc2c(oc(CO)cc2=O)C1c1c(F)cccc1Cl (stereo unspecified)	71	59	0	0
COc1ccc(CNc2nc(-c3cccnc3)nn2C(=O)c2ccco2)cc1	0	53.2	0	0
COc1ccc(NC(=O)c2ccc(CN(c3cc(Cl)ccc3C)S(=O)(=O)c3ccccc3)cc2)cc1OC	0	66	0	0
CC(C)n1c(=S)[nH]c2c1c(=O)[nH]c(=O)n2C	0	0	0	0
Cc1ccc(N2CCN(C(=S)c3ccc(N(C)C)cc3)CC2)cc1	83	77	0	0
CCOc1ccc(N2CC(C(=O)Nc3ccc(S(=O)(=O)Nc4ncccn4)cc3)CC2=O)cc1 (stereo unspecified)	0	0	0	0
CC1CCCC(C)N1C(=O)Cc1ccccc1 (stereo unspecified)	76.2	0	0	0
CC(C)CCNC(=O)NC(=O)COc1ccccc1C#N	74.6	0	0	0
COCCNCC#CCOc1ccc(OC)cc1	0	0	0	0
CC(C)CN(CC(C)C)S(=O)(=O)N1CCC(C(=O)NC2CCCCCCC2)CC1	0	0	0	0
CCn1c(-c2cc(Cl)ccc2OC)n[nH]c1=S	0	0	0	0
Cc1[nH]c2ccccc2c1CCO	0	0	0	0
CCOC(=O)c1sc2nccc(N(C)C)c2c1N=CNOC	0	50.3	0	0
O=CN(Cc1ccco1)C1(C(=O)NC2CCCCC2)CCCCC1	0	0	0	0
O=C(CSc1ncn[nH]1)NCCCc1ccccc1	57	0	0	0
Cc1nnc(-c2cccc(Br)c2)c2cn(-c3ccccc3Cl)nc12	60.5	65.7	0	0
CCCCCCC1CCC(C(=O)NC(CCSC)C(=O)NC(C(=O)OC)C(C)C)CC1 (stereo unspecified)	86	0	0	0
SMILES	CYP2C19 inhib	CYP2C9 inh	CYP2C19 activ	CYP2C9 activ
C=C(C)Cn1c(COc2ccccc2)nnc1SCC(=O)O	0	0	0	0
COc1cccc(OCCNC(=O)c2cccc(OC)c2)c1	97	0	0	0
COc1ccc(S(=O)(=O)CCc2nc3ccccc3s2)cc1	75.5	0	0	0
O=C(Cn1cnc2c(oc3ccccc32)c1=O)c1ccccc1	0	0	0	0
Cc1cc(C)nc(N(C#N)Cc2ccccc2)n1	0	0	0	2
O=C(CNC(=O)c1ccco1)OCc1ccc(C(=O)Oc2ccccc2)cc1	0	58	0	0
CC1(C)Oc2ccc(C(=O)NC3CCCC3)cc2N(CC(=O)N2CCOCC2)C1=O	0	0	0	0
Cc1cc2nnn(-c3nnc(-c4ccccc4)c4ccccc34)c2cc1C	0	0	0	0
O=C(COC(=O)[C@H](Cc1ccccc1)N1C(=O)c2ccccc2C1=O)Nc1ccc2c(c1)OCO2	81	99	0	0
COC(=O)c1ccc(-n2nnnc2SCc2nn[nH]n2)cc1	0	0	0	0
CC(=O)c1cccc(NC(=O)C2CCN(S(=O)(=O)c3ccc(F)cc3)CC2)c1	53.2	63.3	0	0
COc1ccc(CCN2C(=O)c3ccncc3C2=O)cc1OC	0	0	0	0
CC(=O)CCc1c[nH]c2c(C(=O)O)cccc12	0	0	0	0
Cc1nc(SCC(=O)c2cccs2)c2oc3ccccc3c2n1	0	64	0	0
COc1cc(C)c(N(C(C)=O)c2ccccc2)c(C)c1	61.3	0	0	0
COc1ccccc1-n1c(SCC(=O)Nc2cccc(C)c2)nc2c(c1=O)SCC2	83.3	73.6	0	0
COc1ccc(C(=O)CSc2ncn[nH]2)cc1OC	0	0	0	0
C=CCn1c(SCC(=O)N2CCN(c3ccccc3)CC2)nnc1-c1ccco1	0	0	0	0
CC(=O)Nc1cccc(NS(=O)(=O)c2cccc3nsnc23)c1	57	0	0	0
CC(C)SCc1nc2ccccc2[nH]1	0	0	0	0
O=C(Cn1nc(-c2ccccc2)ccc1=O)NCc1ccc2c(c1)OCO2	0	0	0	0
CCn1c(SCc2ccc(Cl)cc2Cl)nc2nc3c(cc2c1=O)CCCC3	0	0	0	0
Nc1cc(-c2ccc(Cl)cc2)nn1S(=O)(=O)c1ccc(Cl)cc1	0	0	0	0
CC1=C(C(=O)OCCOC(C)C)C(c2cc3c(cc2Br)OCO3)CC(=O)N1 (stereo unspecified)	79.7	65.3	0	0
CC1CC(C)CN(C(=O)CSc2nnc(-c3ccc(F)cc3)o2)C1 (stereo unspecified)	0	0	0	0
SMILES	CYP2C19 inhib	CYP2C9 inh	CYP2C19 activ	CYP2C9 activ
CCc1nnc(NC(=O)CCC(=O)N2CCN(CCOc3ccc(C)cc3)CC2)s1	0	0	0	0
Clc1ccc2nc(-c3ccc(Br)s3)cn2c1	0	0	0	0
O=C(NCc1ccccc1)C(c1ccccc1)N(Cc1cccs1)C(=O)c1cnccn1 (stereo unspecified)	62	0	0	0
CCOC(=O)N1CCN(c2ccccc2O)CC1	0	0	0	0
Cc1cc(C)c(N2CCN(S(=O)(=O)N3CCCCCC3)CC2)c(C)c1	80	73	0	0
O=C(OCc1ccc2c(c1)OCO2)c1ccc(S(=O)(=O)N2CCCC2)cc1	82.9	97.4	0	0
CCc1ccc(-c2cc(C(=O)Nc3c(C)n(C)n(-c4ccccc4)c3=O)c3ccccc3n2)s1	51	0	0	0

Screening data: PubChem, Sanford-Burnham Center for Chemical Genomics
